This is an account of results in PubChem BioAssay.

One assay addresses Albumin (Bos taurus) (UniProt P02769). Put plainly: compounds binding labelled BSA control protein – biochemical, small-molecule microarray, Alexa647 label, 635/667 nm fluorescence, artefact control for SMM control protein annotation, profiling panel (AID 1118).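 Also: score merges 667 nm emission intensity and signal-to-noise per printed compound spot.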 Particulars: BSA-A647 binding, fluorescence 635 nm, higher = more signal.
Assay [1] in a line: probe aXIP binding to arrayed compounds – biochemical, NeuroSMM set, 635/667 nm fluorescence, primary screen (AID 1119).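 Also: probe is the protein aXip251-270 applied at 1 µg/mL to compound-printed slides; binding of probe to printed compounds measured as 667 nm fluorescence plus signal to noise.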 Particulars: small-molecule microarray, higher = more signal, called active from +8 up or from −8 down.
Assay [2] can be described thus: probe aNOTCH3 binding on compound microarray – biochemical, small-molecule microarray, 635/667 nm fluorescence, primary screen (AID 1120).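 Also: probe is a biotin-tagged antibody raised against NOTCH3 rather than NOTCH3 protein; score merges spot fluorescence near 667 nm with spot signal to noise.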 Particulars: higher = more signal.
The nature of assay [3]: probe aNOTCH2 binding on compound microarray – biochemical, small-molecule microarray, 635/667 nm fluorescence, primary screen (AID 1121).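 Also: score merges feature fluorescence read at 667 nm with its signal to noise.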 The following applies: higher = more signal.
The target of assay [4] is Carbonic anhydrase 2 (Homo sapiens) (UniProt P00918). The assay is described as follows: compounds binding carbonic anhydrase 2 – biochemical, small-molecule microarray, Alexa647-labelled CAII, profiling panel (AID 1122). The following applies: CAII-A647 binding fluorescence, higher = more signal.
Assay [5] in a line: COS7 lysate on small-molecule microarray, probe aHis, 635 nm (AID 1123).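 Also: z-score combines 667nm fluorescence intensity with signal-to-noise per printed compound spot.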 Particulars: COS7 cell lysate, fluorescence, higher = more signal.
A short description of assay [6]: probe aLAP1 signal on lysate-treated microarray – cell lysate, small-molecule microarray, COS7 lysate, primary screen (AID 1124).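 Also: lysate comes from COS7 cells expressing LAP1 and is applied at 0.3 µg/mL; score merges spot fluorescence near 667 nm with signal-to-noise over triplicate slides.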 The following applies: probe aLAP1, fluorescence, higher = more signal.
A further assay deals with Sam68 (KHDRBS1). Put plainly: compounds binding KHDRBS1 protein – biochemical, small-molecule microarray, 635 nm fluorescence, primary screen (AID 1125).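 Also: score merges 667 nm channel intensity with signal to noise over triplicate slides.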 The following applies: higher = more signal.
For assay [7], the system named is Chordin-like protein 2 (CHRDL2). The assay is described as follows: compounds binding chordin-like 2 – biochemical, small-molecule microarray, 635 nm fluorescence, primary screen (AID 1126).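 Also: printed compound slides probed with Chrdl2 protein at 4 µg/mL for 1 h at 4 C; score merges 667 nm emission intensity with signal to noise over three replicate slides.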 Particulars: fluorescence 635 nm, higher = more signal.
The target of assay [8] is Concanavalin-A (Canavalia ensiformis) (UniProt P02866). The assay is described as follows: compounds binding concanavalin A lectin – biochemical, small-molecule microarray, Alexa647 label, 635 nm, artefact control for SMM control protein annotation, primary screen (AID 1127).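 Also: z combines 667 nm emission intensity with signal-to-noise across three replicate slides.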 The following applies: ConA-A647 binding fluorescence, higher = more signal.

Calls of active or inactive are those of the source.

Sequence of Concanavalin-A (Canavalia ensiformis) (P02866 whole entry, looked up): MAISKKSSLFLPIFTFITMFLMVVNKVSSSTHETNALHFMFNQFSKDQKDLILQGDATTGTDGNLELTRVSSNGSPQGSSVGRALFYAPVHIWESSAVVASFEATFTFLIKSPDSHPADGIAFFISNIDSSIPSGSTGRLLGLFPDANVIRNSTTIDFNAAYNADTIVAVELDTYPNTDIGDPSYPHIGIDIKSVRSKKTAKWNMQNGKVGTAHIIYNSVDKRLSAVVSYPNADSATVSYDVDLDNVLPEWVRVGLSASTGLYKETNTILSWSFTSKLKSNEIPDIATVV
Sequence of Albumin (Bos taurus) (P02769 whole entry, looked up): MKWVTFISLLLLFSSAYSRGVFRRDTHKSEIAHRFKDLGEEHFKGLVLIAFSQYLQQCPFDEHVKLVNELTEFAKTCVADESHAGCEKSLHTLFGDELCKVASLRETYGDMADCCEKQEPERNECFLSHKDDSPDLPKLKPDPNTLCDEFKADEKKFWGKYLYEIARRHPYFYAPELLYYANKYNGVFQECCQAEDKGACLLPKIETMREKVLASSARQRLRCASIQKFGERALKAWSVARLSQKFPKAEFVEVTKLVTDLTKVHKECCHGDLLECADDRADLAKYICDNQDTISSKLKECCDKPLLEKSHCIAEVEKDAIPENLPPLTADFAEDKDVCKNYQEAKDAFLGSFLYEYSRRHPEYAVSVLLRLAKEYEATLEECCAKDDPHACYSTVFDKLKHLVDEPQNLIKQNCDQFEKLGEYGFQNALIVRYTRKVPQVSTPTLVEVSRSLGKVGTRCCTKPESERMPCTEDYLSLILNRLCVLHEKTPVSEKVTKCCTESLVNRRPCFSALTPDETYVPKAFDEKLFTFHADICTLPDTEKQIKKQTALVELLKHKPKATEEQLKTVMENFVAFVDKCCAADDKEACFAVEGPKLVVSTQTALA

As for `COC(=O)[C@@]1(Cc2ccc(F)cc2)[C@H]2c3cc(C(=O)N(C)C)n(Cc4cccc5ccccc45)c3C[C@H]2CN1C(=O)c1ccccc1`, the composite z-score with Albumin (Bos taurus) amounted to 0.617; in assay [2], 0.223; in assay [3] it was 0.168; in assay [4] it was 0.86; in [5], 4.13; in assay [6], 0.881. The figures for the composite z-score (in the assay with Sam68 (KHDRBS1); in assay [7]; in assay [8]) were 0.343, -0.967 and 0.162, respectively. Besides, the composite Z-score in assay [1] is 0.0828 (inactive).

For `CC[C@@H](O[Si](C#C[Si](C(C)C)(C(C)C)C(C)C)(C(C)C)C(C)C)c1cn([C@H](C)c2ccccc2)nn1`, the composite z-score is -0.605 in the assay with Albumin (Bos taurus); -0.016 in assay [2]; -0.171 in assay [3]; 0.0757 in assay [4]; 0.365 in assay [5]; 0.369 in assay [6]. In addition, the values for the composite z-score (in the assay on Sam68 (KHDRBS1); in assay [7]; in assay [8]) were 0.71, 0.26 and 0.364, respectively. Moreover, the composite Z-score in assay [1] is 0.515 (inactive).

Turning to `COc1ccc(CCNC(=O)[C@@]2(C)c3ccccc3C(=O)N(Cc3ccc(OC(F)(F)F)cc3)[C@H]2c2ccc(CO)cc2)cc1`, the composite z-score is -0.146 with Albumin (Bos taurus); -0.104 in assay [2]; -0.163 in assay [3]; 0.611 in assay [4]; 1.37 in assay [5]; 0.687 in assay [6]. The composite z-score in the assay with Sam68 (KHDRBS1) amounted to 1.3; in assay [7], 0.309; in [8], 0.781. In [1], the composite Z-score is 0.431 (inactive).

On to `COc1cc(Cc2cc3c(c(CCc4ccccc4)n2)[Si](C(C)C)(C(C)C)O[C@H]3c2ccccc2)cc(OC)c1OC`, for which the composite z-score with Albumin (Bos taurus) was -0.405; in assay [2], -0.15; in [3] it was -0.181; in assay [4], -0.128; in assay [5], -0.178; in assay [6], -0.177. Further, the composite z-score in the assay on Sam68 (KHDRBS1) is -0.361; in assay [7], 0.06; in assay [8] it was 0.562. Besides, the composite Z-score in assay [1] was -0.0849 (inactive).

For `C=CCC(OC(C)=O)[C@@H]1[C@@H](N(Cc2ccc(-c3ccccc3)cc2)C(=O)Cc2ccc(OC)cc2)c2cc(OCCCO)ccc2N1C(=O)Cc1ccc(OC)cc1` (stereo not given in full), the composite z-score with Albumin (Bos taurus) is -0.0621; in assay [2] it was 0.464; in assay [3], 0.146; in assay [4] it was 0.306; in assay [5] it was 0.248; in assay [6], 0.302. Moreover, the composite z-score in the assay with Sam68 (KHDRBS1) is 0.0538; in assay [7], 0.235; in assay [8], -0.0563. Moreover, the composite Z-score in assay [1] was 0.445 (inactive).

As to `C=CCNC(=O)[C@H]1[C@@H]2C(=O)O[C@@H](c3ccccc3)[C@@H](c3ccccc3)N2[C@@H](c2ccc(O)cc2)[C@]12C(=O)N(C(=O)OCCOC)c1ccc(C#Cc3ccc(OC)cc3)cc12`, the composite z-score is 0.451 in the assay with Albumin (Bos taurus); 0.0271 in assay [2]; -0.112 in assay [3]; 0.382 in assay [4]; 0.428 in assay [5]; 0.5 in assay [6]. The composite z-score was 0.934 in the assay on Sam68 (KHDRBS1), -0.142 in assay [7] and 0.876 in [8]. The composite Z-score in assay [1] was -0.0437 (inactive).

On to `COCCOC(=O)N1C(=O)[C@@]2(c3cc(C#CC4(O)CCCCCC4)ccc31)[C@H](C(N)=O)[C@H]1C(=O)O[C@H](c3ccccc3)[C@H](c3ccccc3)N1[C@@H]2c1ccc(OCCO)cc1`, for which the composite z-score was 0.736 in the assay with Albumin (Bos taurus); 0.086 in [2]; -0.118 in assay [3]; 0.566 in [4]; 2.58 in [5]; 0.412 in assay [6]. Besides, the results for the composite z-score (with Sam68 (KHDRBS1); in assay [7]; in assay [8]) were 1.3, -0.0029 and 1.17, respectively. For the same molecule, the composite Z-score in assay [1] was 0.133 (inactive).

As for `COCCOC(=O)N1C(=O)[C@@]2(c3cc(C#CCC(C(=O)OC)C(=O)OC)ccc31)[C@H](c1ccc(O)cc1)N1[C@H](c3ccccc3)[C@H](c3ccccc3)OC(=O)[C@H]1[C@@H]2C(=O)N1CCc2cc(OC)c(OC)cc2C1`, the composite z-score was -0.0894 with Albumin (Bos taurus); 0.147 in assay [2]; -0.0166 in assay [3]; 0.378 in assay [4]; 1.12 in [5]; 0.761 in assay [6]. Moreover, the results for the composite z-score (with Sam68 (KHDRBS1); in assay [7]; in [8]) were 1.29, 0.242 and 0.903, respectively. Moreover, the composite Z-score in [1] is -0.262 (inactive).

Turning to `C=CCN1C(=O)[C@@]2(O[C@@H](CCO)[C@H]([Si](C)(C)c3ccc(OC)cc3)[C@H]2C)c2cc(N3CCCCC3=O)ccc21`, the composite z-score with Albumin (Bos taurus) is 0.446; in assay [2] it was 0.239; in assay [3] it was -0.108; in assay [4] it was 0.429; in assay [5], 1.17; in assay [6], 0.0635. Also, the values for the composite z-score (in the assay on Sam68 (KHDRBS1); in [7]; in assay [8]) were 0.702, 0.285 and 0.901, respectively. Further, the composite Z-score in assay [1] was 0.734 (inactive).

`CC(C)(C)OC(=O)CC[C@]1(C(=O)N2CCOCC2)COC(c2ccc(OCCCO)cc2)=N1`: the composite z-score is 0.947 with Albumin (Bos taurus); -0.0387 in assay [2]; -0.129 in assay [3]; 0.853 in assay [4]; 2.85 in assay [5]; -0.494 in assay [6]. In addition, the composite z-score with Sam68 (KHDRBS1) is 0.836; in [7], -1.17; in assay [8], 0.0647. The composite Z-score in assay [1] was -0.124 (inactive).

On to `COC(=O)C(CC#Cc1ccc2c(c1)[C@]1(C(=O)N2)[C@H](C(=O)NC[C@H](O)c2ccccc2)[C@H]2C(=O)O[C@H](c3ccccc3)[C@H](c3ccccc3)N2[C@@H]1c1ccc(O)cc1)C(=O)OC`, for which the composite z-score is 0.41 with Albumin (Bos taurus); -0.0932 in [2]; -0.126 in assay [3]; 0.683 in assay [4]; 0.84 in assay [5]; -0.177 in assay [6]. Also, the values for the composite z-score (with Sam68 (KHDRBS1); in assay [7]; in assay [8]) were -0.165, -0.275 and 0.188, respectively. For the same molecule, in assay [1], the composite Z-score is 1.05 (inactive).

`CCCCCCc1nc(Cc2cc(OC)c(OC)c(OC)c2)c(C)c2c1[Si](C(C)C)(C(C)C)OC2`: the composite z-score with Albumin (Bos taurus) is -0.287; in assay [2] it was -0.13; in [3], -0.178; in [4], -0.0168; in assay [5] it was 0.0854; in [6] it was -0.251. In addition, the composite z-score in the assay with Sam68 (KHDRBS1) was determined as 0.294; in assay [7], 0.19; in assay [8], 0.0356. In addition, the composite Z-score in assay [1] is 0.108 (inactive).

Regarding `C=C(COC)/C(=C/C[C@@H](OC(C)=O)c1cccc(OCCO)c1)c1cnc2ccccc2c1`, the composite z-score is 0.238 with Albumin (Bos taurus); 0.0916 in assay [2]; -0.084 in [3]; 0.98 in [4]; 1.12 in assay [5]; 0.0842 in assay [6]. The composite z-score is 0.965 with Sam68 (KHDRBS1), 1.42 in [7] and 0.877 in assay [8]. The composite Z-score in assay [1] was -0.365 (inactive).

For the molecule `CC(C)[Si](C#Cc1ccccc1)(O[C@H](c1ccccc1)c1cn(Cc2ccccc2)nn1)C(C)C`, the composite z-score with Albumin (Bos taurus) is 0.939; in assay [2] it was -0.127; in [3], -0.189; in [4], 0.57; in assay [5], 0.467; in [6] it was 0.471. In addition, the composite z-score worked out at 0.879 with Sam68 (KHDRBS1), 0.664 in [7] and 1.17 in [8]. The composite Z-score in assay [1] was 0.708 (inactive).
